# This is a sample that favours compounds with a hit; in the whole collection about 2.9% have one here.
# DRD3 antagonist: D3 dopamine receptor (human) antagonism; D3R cells, DiscoveRx beta-arrestin luminescence, antagonist mode; active compounds read low; P35462; AID 652054; max response, negative = inhibition, %; 2.5% of 360,000 active; in the data active means max response below about -50%; inconclusive means no clear call, values can overlap the other calls; further: on the % scale 0 is the no-effect control and ±100 the full control effect
# Target sequence (P35462 whole entry, looked up): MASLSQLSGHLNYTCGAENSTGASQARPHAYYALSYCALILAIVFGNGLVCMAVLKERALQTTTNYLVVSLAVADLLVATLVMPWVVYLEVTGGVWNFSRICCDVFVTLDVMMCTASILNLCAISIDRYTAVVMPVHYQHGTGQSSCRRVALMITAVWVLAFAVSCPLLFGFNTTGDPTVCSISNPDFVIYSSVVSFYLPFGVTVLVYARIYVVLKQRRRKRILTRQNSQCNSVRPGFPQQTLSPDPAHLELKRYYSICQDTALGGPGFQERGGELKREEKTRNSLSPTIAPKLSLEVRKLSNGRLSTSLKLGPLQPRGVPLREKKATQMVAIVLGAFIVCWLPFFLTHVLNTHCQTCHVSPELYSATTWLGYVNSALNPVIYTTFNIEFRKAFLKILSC
#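 Cells plated overnight at 1500 cells/well, then exposed to library compounds with dopamine controls for 90 minutes at 37 degrees C. DiscoveRx reagent added for 30–60 minutes at room temperature; luminescence read, quantitative HTS format.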
# a7 integrin act: activates integrin-mediated alleviation for muscular dystrophy; alpha7betagal myoblasts, beta-gal FDG fluorescence, 48 h; Potency, µM (top dose mostly 38.3 µM), inactives show at the highest dose activation, usual class: activators; 0.064% of 350,000 active; AID 624291; active means well fitted activation curve with a large enough effect; inconclusive means small, poorly fitted or top-dose-only effect; inactive means no such curve, though single readings can be large or run the other way;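 further: potency means the concentration at half of the fitted maximal effect; 100% = response of the positive control SU9516; nearly all actives have a fitted effect of over 60% in size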
#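 Alpha7betagal+/- myoblasts (passage 13) were plated 16-24 hr, then exposed to compounds (1:260 dilution of DMSO stock) for 48 hours at 37C. After MPER lysis, β-galactosidase reporter activity was read as FDG fluorescence (ex 480/em 540) after 30 minutes.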
# DRD3 agonist: D3 dopamine receptor (human) agonism; D3R DiscoveRx beta-arrestin cells, luminescence, 90 min; max activation, %; 0.58% of 410,000 active; AID 652048; in the data active means max activation above about 30%; further: 0% is about no effect
#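 Agonist mode: compounds and dopamine controls were applied to plated cells for 90 min at 37 degrees C after an overnight attachment at 1500 cells/well. Luminescent read-out followed 30 - 60 minutes at room temperature with DiscoveRx detection reagent.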
# * marks the source's active call; other numbers are inactive results; ? = inconclusive; . = no result shown.
SMILES,DRD3 antagonist,a7 integrin act,DRD3 agonist
CC1(C)S[C@@H]2[C@H](NC(=O)C(N)c3ccccc3)C(=O)N2[C@H]1C(=O)OC1OC(=O)c2ccccc21 (stereo not given in full),.,.,4
NC(=O)c1ccsc1NC(=O)COC(=O)c1cnccn1,11,24%,1
CCN(CCCNC(=O)CN1N=C(c2ccc(C)cc2)CCC1=O)c1ccccc1,.,.,-28
CNCCCC1c2ccccc2C=Cc2ccccc21,-99*,.,-87
CC(=O)c1sc(N/N=C\c2c(O)ccc3ccccc23)nc1C,-54*,-2%,-10
CC(Sc1nnc(C2CC2)n1C)C(=O)Nc1ccc(N2CCOCC2)cc1 (stereo not given),0,27%,-4
Cc1cc(=O)[nH]c(SCC(=O)c2ccc(O)c(O)c2)n1,-4,-19%,31*
COC(=O)c1nn(-c2ccccc2)c(=O)cc1Sc1ccc(Cl)cc1,8,-44%,-6
Cn1c(N)c(C(=O)COC(=O)c2ccccc2C(=O)c2ccc(Cl)c([N+](=O)[O-])c2)c(=O)n(C)c1=O,-97*,-57%,-11
O=C(Cn1cnc2ccccc21)N/N=C/c1cccs1,6,-6%,7
O=S(=O)(Nc1c(S(=O)(=O)c2ccccc2)c2nc3ccccc3nc2n1C1CCCCC1)c1ccccc1,-70*,-5%,6
O=S1(=O)N=C(N2CCN(Cc3ccccc3)CC2)c2ccccc21,-18,0%,-4
Cc1ccc2cc(CCNC(=O)c3ccc(S(=O)(=O)N4CCOCC4)cc3)c(=O)[nH]c2c1C,19,-7%,1
CCOC(=O)C(C)(C)N(Cc1ccccc1C)S(=O)(=O)c1ccc(Cl)c([N+](=O)[O-])c1,-50*,-49%,-3
CC(CN1CCOCC1)OC(=O)c1cccs1 (stereo not given),-11,29%,-7
COc1ccc(C(=O)N2CCN(C(=O)COc3ccc(C)cc3)CC2)cc1OC,.,.,-8
CCCCn1nnnc1C(CC)N1CCN(C/C=C/c2ccccc2)CC1 (stereo not given),-68*,.,-16
Nc1c(C(=O)NCc2ccco2)c2nc3ccccc3nc2n1CCc1ccc(F)cc1,-63*,-43%,-8
CN1CCN(CCCNC(=O)Nc2cccc3ccccc23)CC1,-12,9%,1
O=[N+]([O-])c1cc(Cl)cc(/C=N/NC(=S)Nc2ccc(S(=O)(=O)N3CCOCC3)cc2)c1O,-54*,7%,-19
CC(=O)c1ccccc1OCC(O)CN1CCN(c2ccccn2)CC1 (stereo not given),-12,16%,15
CCOC(=O)C1(CCc2ccccc2)CCN(Cc2ccc(O)cc2)CC1,-57*,-37%,-23
Clc1ccc(OCCOCCOc2cccc3cccnc23)c(Br)c1,-8,23%,7
C/C(=N/Nc1ccnc2cc(Cl)ccc12)c1ccc(N)cc1,?,-47%,-56
O=C(CN1CCN(c2ncccn2)CC1)N1CCCC1,-4,9%,0
SMILES,DRD3 antagonist,a7 integrin act,DRD3 agonist
Cc1ccc(C2C3=C(CCCC3=O)Nc3[nH]c(=S)[nH]c(=O)c32)cc1 (stereo not given),?,6%,-46
CCc1ccc(NC(=O)C2C3C=CC(C4CC34)C2C(=O)O)cc1 (stereo not given),-3,-28%,-1
CCOC(=O)c1c(NC(=O)Cn2nc(C(F)F)cc2C(F)F)sc(C)c1C,16,-7%,2
COc1ccc(S(=O)(=O)c2c(O)c3ccc(C(=O)NCc4ccc(Cl)cc4)cc3[nH]c2=O)cc1,.,.,-5
Cn1c(N)c(C(=O)COC(=O)C(Cc2ccccc2)NC(=O)c2ccccc2)c(=O)n(C)c1=O (stereo not given),7,142%,8
COc1cccc(NC(=O)N(Cc2cn(C)c3ccccc23)C2CCCCC2)c1,.,.,-17
COc1ccc(O)c(-c2[nH]ncc2C(=O)c2cccc(C)c2)c1,-14,9%,4
CC(C)(C)c1nnc(NS(=O)(=O)c2cc(Cl)ccc2Cl)s1,-11,2%,4
COc1ccc(OCCN2CCC(C(=O)NC(c3ccsc3)c3ccccc3C)CC2)cc1 (stereo not given),-12,.,-10
CCOc1cc(C(=O)Nc2ccc([N+](=O)[O-])cn2)cc(OCC)c1OCC,-24,?,-45
CCOC(=O)C1(Cc2ccccc2C(F)(F)F)CCN(C(C)CSC)CC1 (stereo not given),-54*,-23%,-11
O=C(N[C@@H](Cc1ccccc1)C(=O)OCc1ccccc1)c1nc[nH]c1C(=O)NCc1ccccc1,-75*,10%,5
Cc1ccc(C(=O)NCCN2CCOCC2)cc1,?,3%,-32
Cc1ccc(C)c(N2CCN(C(=O)CCNS(=O)(=O)c3ccc4c(c3)oc(=O)n4C)CC2)c1,4,12%,6
COC(=O)c1[nH]c2ccccc2c1NC(=O)CN1CCC(C(N)=O)(N2CCCCC2)CC1,-54*,1%,1
CC(C)C[C@@H](CNCC(=O)[C@H](CC(=O)O)NC(=O)c1[nH]cnc1C(=O)N[C@H](CN)CC(C)C)NC(=O)c1nc[nH]c1C(=O)N[C@@H](C)C(=O)O,-53*,33%,3
CCn1ccnc1CN(C)C(=O)c1cc(COc2ccccc2SC)on1,14,-34%,1
O=C(NCCCN1CCN(CCCNC(=O)c2ccccc2F)CC1)c1ccccc1F,-51*,17%,-2
Cc1c(O)ccoc1=O,1,27%,17
Cc1[nH]c2ccccc2c1C(=O)C(=O)NCc1ccncc1,5,3%,4
CC(C)(C)OC[C@H](NC(=O)c1[nH]cnc1C(=O)Nc1ccccc1F)C(=O)OC(C)(C)C,-5,-29%,1
CCCC(=O)OCC(=O)Nc1ccc([N+](=O)[O-])cc1C#N,1,-27%,-5
Nc1nonc1-n1nnc(C(=O)N/N=C/c2c(Cl)cccc2Cl)c1CSC1=NCCS1,-53*,-20%,-2
COc1ccc(C(=O)COC(=O)c2cccc(-n3cnnn3)c2)c(OC)c1,9,8%,36*
COC(=O)c1cccc(NC(=O)CN2CCN(Cc3ccccc3)CC2)c1,-50*,8%,-10
CC(=O)c1ccc(-c2ccc([C@H]3[C@@H]4C=CCC[C@@]4(C)C(=O)N3Cc3ccccc3)c(F)c2)cc1,0,-31%,48*
CCOC(=O)C1=C(C)OC(N)=C(C#N)C1c1ccccc1 (stereo not given),-12,-2%,-4
CCOC(=O)NC(NC(=S)Nc1ccc(OCC)cc1)C(Cl)(Cl)Cl (stereo not given),-8,7%,0
